Our source for the outcome values is PubChem BioAssay (Tox21).

Active and inactive are the calls of the source. Calls come from the whole dose curve; as a rule, active = well fitted curve in the direction sought with a large enough effect in the repeat runs; inconclusive = weak or mixed curves; inactive = flat fitted curve, though single readings scatter.

This assay is described as follows: qHTS assay to test for compound auto fluorescence at 535 nm (green) in HepG2 cells (AID 720675). As to conditions: green autofluorescence 485/535 nm, 1 h; series mostly up to 91.3 µM. The source says:
National Center for Advancing Translational Sciences [NCATS]
NIH Chemical Genomics Center [NCGC]
U.S. Environmental Protection Agency [EPA]
National Institutes of Environmental Health Sciences [NIEHS]
National Toxicology Program [NTP]
U.S. Food and Drug Administration [FDA]
Compound auto fluorescence often interferes with screening of the compound library against various biological targets and signaling pathways. Some of these compounds may have fluorophoric properties. Such properties may interfere with the assay outputs resulting in false positives and/or negatives. To decrease such complications and ensure the compound activities are relevant in terms of biological response, the Tox21 10K compound library was screened for auto fluorescence.
From the fluorophores used as reporter signals in our screening assays, the auto fluorescence equivalencies of compounds against three fluorophores have been evaluated: Triamterene, Fluorescein and Rose Bengal sodium for blue, green and red fluorescence, respectively. The fluorescence intensities were measured using Excitation/Emission wavelengths at 405/460nm, 485/535nm and 540/590nm for blue, green and red labels, respectively. This assay includes the green fluorescence data.
Tox21 Assay Protocol Summary:
2,000 HepG2 cells in 5 uL of culture medium (MEM containing 10% FBS) per well were dispensed into black wall/clear bottom 1536-well plates using a Multidrop Combi Dispenser (ThermoFisher Scientific, Waltham, MA). The assay plates were incubated overnight at 37 C to allow cell attachment to the well bottom, followed by the transfer of 23 nL compound or DMSO vehicle by a pintool work station (Kalypsys , San Diego, CA). After the assay plates were incubated for 1 hr at 37 C and 5% CO2, fluorescence intensities in the assay plates were measured by an Envision (PerkinElmer, Shelton, CT) plate reader using three labels for measuring blue, green and red fluorescence at […] 460, 535 and 590 nm respectively.
For `Nc1c(Cl)c(Cl)nc(C(=O)O)c1Cl`, the call was inactive.

As for `O=C1CCCN1`, the compound was called inactive.

Consider `[N-]=[N+]=[N-]`, for which the compound was classed as inactive.

Take `C#CC(C)(C)NC(=O)c1cc(Cl)cc(Cl)c1`: the result was inactive.

Turning to `BrCCBr`, the compound was classed as inactive.

`O=S(=O)(c1ccc(Cl)cc1)c1cc(Cl)c(Cl)cc1Cl`: the outcome was inactive.

Regarding `COC(=O)c1ccccc1C(=O)OC`, the result was inactive.

As for `COC(=O)c1ccccc1N`, the compound was called inactive.

Take `ClCc1cccnc1`: the result was inactive.

Take `CCC(C)(CC)c1cc(NC(=O)c2c(OC)cccc2OC)on1`: the outcome was inactive.

As for `CCNc1nc(NC(C)(C)C)nc(SC)n1`, the outcome was inactive.

Turning to `C1CN2CCN1CC2`, the result was inactive.

For `Nc1ccc(Cc2ccc(N)cc2)cc1`, the outcome was inactive.

For the compound `O=[N+]([O-])c1ccccc1`, the outcome was inactive.

With `Cc1cccc([N+](=O)[O-])c1`, the call was inactive.

For `CCCCN(CC)C(=O)SCCC`, the outcome was inactive.

Take `O=C(O)c1ccccn1`: the result was inactive.

Turning to `CCC[CH2][Sn]([Cl])([Cl])[Cl]`, the compound was called inactive.

Turning to `CN=C=S`, the outcome was inactive.

Take `CCCCN(CCCC)SN(C)C(=O)Oc1cccc2c1OC(C)(C)C2`: the compound was called inactive.

In the case of `CNC(=O)Oc1ccccc1OC(C)C`, the compound was classed as inactive.

As to `CC(Oc1ccc(Cl)cc1Cl)C(=O)O` (stereo not given), the result was inactive.

Regarding `CCC12COCN1COC2`, the compound was classed as inactive.

Take `C=C(C)CCl`: the compound was classed as inactive.

As for `COP(N)(=O)SC` (stereo not given), the outcome was inactive.

As for `O=c1ccc(=O)[nH][nH]1`, the compound was called inactive.

For the compound `CCCCCCCCCl`, the call was inactive.

With `[O-][Cl+2]([O-])O`, the compound was classed as inactive.

As to `CC(C)(C)C(O)(CCc1ccc(Cl)cc1)Cn1cncn1` (stereo not given), the call was inactive.

Take `CCCC1COC(Cn2cncn2)(c2ccc(Cl)cc2Cl)O1` (stereo not given): the compound was called inactive.

In the case of `O=C(NC(=O)c1c(F)cccc1F)Nc1cc(Cl)c(OC(F)(F)C(F)C(F)(F)F)cc1Cl` (stereo not given), the outcome was inactive.

Turning to `c1ccc2c(c1)Oc1ccccc1O2`, the compound was classed as inactive.

Consider `CCOP(=S)(OCC)SCCSCC`, for which the outcome was inactive.

With `CC(C)=C[C@@H]1[C@@H](C(=O)OCc2coc(Cc3ccccc3)c2)C1(C)C`, the outcome was inactive.

`CC1OC(C)OC(C)O1` (stereo not given): the compound was called inactive.

Consider `CCN(CC)CCO`, for which the compound was classed as inactive.

On to `COC(=O)NS(=O)(=O)c1ccc(N)cc1`, for which the outcome was inactive.

With `CC(C)(C)OOC(C)(C)C`, the call was inactive.

Turning to `COc1ccc2c3c1O[C@H]1[C@@H](O)C=C[C@H]4[C@@H](C2)N(C)CC[C@@]341`, the compound was classed as inactive.

Take `c1cc2c3c(cccc3c1)CC2`: the result was inactive.
